# High-throughput results: PubChem, Broad Institute
# A selection: hits, their analogues and other compounds. The true share with any hit is near 3.1%.
# EWS-Fli block: inhibitors of EWS/Fli oncoprotein transcriptional activity; A673 NR0B1-luciferase reporter, viability-normalised; inhibition, % at 12.6 µM; actives 0.67% (n = 350,000);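 active = mean inhibition of at least 50% after viability correction, with every replicate also passing that limit; inconclusive = mean reaches 50% but only one of two replicates passes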;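 also: firefly luciferase signal divided by Alamar Blue viability fluorescence both relative to DMSO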
# C2C12 statin: suppression of simvastatin myotoxicity | C2C12 myotubes + simvastatin, ATP luminescence, 48 h; scaled: DMSO 0, geranylgeraniol control 100 | rescue of ATP level, % at 7.49 µM | actives 0.78% (n = 330,000);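 active = mean ATP rescue above about 67%, or every replicate alone reaching that limit, limit read from the data, passing the limit was not always enough; inconclusive = no clear call, values can overlap the other calls; inactive = mean under the limit and some replicate under it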;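 also: myotubes were challenged with 10 µM simvastatin during compound exposure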
# miR122 inh: blocks miR-122 activity in Huh7 sensor cells; AID 602342; activation (reporter increase), % at 12.5 µM; actives 0.3% (n = 340,000); Huh7 miR-122 Renilla luciferase sensor, 48 h; neutral wells = 0, positive control = 100;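 active = mean replicate activation score at least 90 and every replicate individually at or above 90; inconclusive = only one of the two criteria met; inactive = neither criterion met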;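 also: higher luciferase means less miR-122 activity so hits act as miR-122 inhibitors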
# HIV Env fusion: HIV envelope-mediated fusion inhibition; HeLa-JRFL Env/CEM21 cell fusion, luciferase; inhibition, % at 12.3 µM; actives 1.1% (n = 360,000);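 active = mean replicate inhibition score of at least 50 and every replicate individually at or above 50; inconclusive = only one of the two criteria met; inactive = mean below 50 and not all replicates reaching 50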
# INS-1E GSIS act: primary screen for activators of insulin secretion dependent on glucose, INS-1E cells, GLuc reporter luminescence. AID 743287. actives 0.61% (n = 370,000). activation, % at 16.6 µM. INS-1E GLuc reporter insulin secretion, 2-3 h;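 active = lowest replicate activation of at least 40%, so every replicate reaches that level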
# PAX8 reporter: lowers PAX8-driven luciferase in RMG-I cells; RMG-I TPO-luciferase reporter, SteadyGlo, 24 h; inhibition, % at 12.6 µM; actives 1.2% (n = 360,000); AID 652154;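 active = mean replicate inhibition at least 60% with every replicate also reaching 60%; inconclusive = only one of the two criteria is met; inactive = mean below 60% and not all replicates reaching 60%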;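 also: luciferase light reporting Pax8 driven TPO promoter activity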
# Hits are given with their value; n = inactive; u = inconclusive; x = not tested or not shown; [ ] = dose if it differs, or a comment.
SMILES,EWS-Fli block,C2C12 statin,miR122 inh,HIV Env fusion,INS-1E GSIS act,PAX8 reporter
C[C@H](CO)N1C[C@H](C)[C@H](CN(C)S(=O)(=O)c2ccc(F)cc2)Oc2ccc(NC(=O)Nc3ccc4c(c3)OCO4)cc2CC1=O,n,n,n,n,n,x
CC1=NN(c2ccccc2)C(=O)/C1=C/C=C/c1ccc(N(C)C)cc1,n,x,x,n,n,n
O=S(=O)(c1ccccc1)c1cc(O)ccc1O,n,n,221,n,n,n
C=CCc1cccc(OC)c1OCCOCCNCCO,x,83,n,n,x,n
Cc1ccc(-c2c[n+](CC(=O)N3c4ccccc4Sc4ccccc43)c3n2CCC3)cc1,n,x,x,n,n,90.6
N#C[C@@H]1[C@@H](c2ccc(C#CCC3CCCC3)cc2)[C@H](CO)N1C(=O)c1ccccn1,n,n,x,n,n,n
CCCCCCCCN1C(=O)[C@H](CC(=O)NCc2ccc(OC)c(OC)c2)C[C@@]2(C(=O)OCC)CCCC=C12,n,x,x,70,n,n
C[C@@H]1CN([C@@H](C)CO)C(=O)Cc2cc(NC(=O)Nc3ccc4c(c3)OCO4)ccc2O[C@H]1CN(C)Cc1ccc(Cl)c(Cl)c1,n,n,n,57[16.7 µM],n,n
Cc1ccc(C(=O)N2CCN(c3ccc(NC(=O)c4ccc5c(c4)OCCO5)cc3)CC2)cc1,n,n,n,65,n,n
COc1cccc2c1C(=O)c1c(O)c3c(c(O)c1C2=O)C[C@@](O)(C(=O)CO)C[C@@H]3OC1CC(N)C(O)C(C)O1 (stereo partly drawn),n,x,n,n,x,81
C[C@@H]1CN([C@H](C)CO)C(=O)c2cc(C#CC3CC3)cnc2O[C@H]1CN(C)C(=O)Nc1ccccc1,n,n,n,n,n,x
CCOC(=O)C1=C(C)NC(=O)C(C(N)=O)C1c1ccccc1 (stereo not drawn),x,111,n,n,x,n
O=[N+]([O-])c1ccccc1S(=O)(=O)Nc1cccc(-c2ccc3nncn3n2)c1,n,n,n,n,89,n
O=C(c1ccc(Cl)c(Cl)c1)N1CCC(=O)N(C(COCc2ccccc2)Cc2ccccc2)CC1 (stereo not drawn),n,n,n,86.1,n,n
COc1ccc(-c2cnc3c(c2)C(=O)N([C@@H](C)CO)C[C@H](C)[C@@H](CN(C)C(=O)NC2CCCC2)O3)cc1,n,n,n,n,n,n
CCOC(=O)[C@H]1[C@H]2COc3ccc(Cl)cc3[C@@H]2N2C(=O)c3ccccc3NC(=O)[C@@]12C,n,135.3,n,n,x,n
Cc1ccc(S(=O)(=O)N(C)C[C@@H]2Oc3ccc(NC(=O)C4CCCCC4)cc3CC(=O)N([C@@H](C)CO)C[C@@H]2C)cc1,n,n,n,78.9[16.7 µM],n,x
CCC(=O)N1CC(=O)N2[C@H](C1)[C@H](c1ccc(C#Cc3cccc(OC)c3)cc1)[C@@H]2CO,n,x,x,x,n,n
COc1ccc(S(=O)(=O)Nc2ccc3c(c2)C(=O)N([C@@H](C)CO)C[C@@H](C)[C@@H](CN(C)S(=O)(=O)c2ccc(Cl)cc2)OCCCC[C@@H](C)O3)cc1,n,x,n,n,n,69
Cc1ccc(S(=O)(=O)N(C)C[C@@H]2Oc3c(NC(=O)c4cnccn4)cccc3C(=O)N([C@@H](C)CO)C[C@@H]2C)cc1,n,n,n,n,n,n
CC(C)NC(=O)N(C)C[C@@H]1OCCCC[C@@H](C)Oc2ccc(NS(=O)(=O)c3ccc(F)cc3)cc2C(=O)N([C@H](C)CO)C[C@H]1C,n,x,n,n,n,n
O=C(Nc1nccs1)[C@@H]1[C@@H](CO)[C@@H]2Cn3c(cccc3=O)[C@H]1N2C(=O)C1CCCCC1,n,x,x,x,n,x
CC(=O)c1cc2c(cc1NC(=O)c1c(-c3ccccc3)noc1C)OCO2,x,85,n,x,x,x
Cc1ccc(S(=O)(=O)N[C@@H]2C=C[C@@H](CC(=O)N3CCC(Cc4ccccc4)CC3)O[C@@H]2CO)cc1,n,n,n,56[16.7 µM],n,90
C[C@@H]1CCCCO[C@H](CN(C)C(=O)Nc2ccc(F)cc2)[C@@H](C)CN([C@@H](C)CO)C(=O)c2cc(NC(=O)c3ccncc3)ccc2O1,n,x,n,n,n,n
SMILES,EWS-Fli block,C2C12 statin,miR122 inh,HIV Env fusion,INS-1E GSIS act,PAX8 reporter
CC(C)NC(=O)N[C@@H]1CC[C@@H](CCNC(=O)C2CCCC2)O[C@@H]1CO,n,n,x,n,n,n
C[C@@H]1CCCCO[C@@H](CN(C)C(=O)C2CCCCC2)[C@@H](C)CN([C@@H](C)CO)C(=O)c2cc(NC(=O)CCCN(C)C)ccc2O1,n,n,n,n,n,n
CCCCCCCCN1C(=O)[C@H](CC(=O)NCc2ccccc2)C[C@@]2(C(=O)OC)CC(C)(C)CC=C12,n,x,x,n,n,n
CC(C)NC(=O)N[C@H]1C=C[C@@H](CC(=O)NCc2ccc(Oc3ccccc3)cc2)O[C@@H]1CO,n,n,x,n,n,n
COc1cc(C(=O)OCc2cc(=O)oc3c(C)c(C)ccc23)ccc1OC(F)F,n,n,n,n,n,n
C/C=C/c1ccc2c(c1)[C@H]1[C@H](CCN1S(=O)(=O)c1ccccc1C)[C@@H](CO)N2,x,x,x,x,n,x
O=c1cc(Cl)[nH]c(=O)n1Cc1ccc(F)cc1,x,n,n,n,n,n
CC=Cc1ccc2n(c1=O)C[C@H]1[C@H](CO)[C@@H](C(=O)NCC3CC3)N(CCC(F)(F)F)[C@@H]21 (mixture of isomers),n,n,n,x,n,n
COc1ccc(-c2cc(C(F)(F)F)nc(S(=O)(=O)CCCC(=O)Nc3cccc(O)c3)n2)cc1OC,n,x,n,n,n,63
C[C@H](CO)N1C[C@H](C)[C@H](CN(C)S(=O)(=O)c2ccccc2)Oc2ccc(NC(=O)Nc3ccc(C(F)(F)F)cc3)cc2CC1=O,60.7,x,x,x,n,n
O=C(CN(c1ccc(F)cc1)S(=O)(=O)c1ccccc1)NCc1ccco1,x,103.5,n,x,n,x
Cc1ccc2nc(SCC(=O)c3c(N)n(C)c(=O)n(C)c3=O)[nH]c2c1,53.6,x,x,n,n,n
C[C@@H]1CN([C@H](C)CO)C(=O)Cc2cc(NC(=O)Cc3cn(C)c4ccccc34)ccc2O[C@H]1CN(C)C(=O)Nc1ccccc1,n,n,n,n,n,n
CCC(COC)Oc1cc(NCc2ccccc2)c2ncn(C(C)C)c2c1 (stereo not drawn),n,n,x,n,n,70
CCNc1nc2c(c(=O)[nH]c(=O)n2C)n1Cc1ccc(F)cc1,n,n,n,n,49,n
O=C(/C=C/c1ccccc1)CC(O)(c1ccccc1)C(F)(F)F (stereo not drawn),x,n,n,x,x,x
CCCNC(=O)[C@H]1[C@H](CO)[C@H]2Cn3c(ccc(-c4cccc(OC)c4)c3=O)[C@@H]1N2CC,n,x,x,x,n,x
C[C@@H]1CCCCO[C@@H](CN(C)Cc2ccc(C(F)(F)F)cc2)[C@@H](C)CN([C@H](C)CO)C(=O)c2cc(NS(=O)(=O)c3ccccc3)ccc2O1,n,x,n,n,n,n
COc1cccc(S(=O)(=O)N2CCCCN3[C@@H](CO)[C@H](c4ccc(C#CC(C)C)cc4)[C@@H]3C2)c1,n,x,n,x,n,65
COc1cc(OC)c2c(-c3cccc(-c4ccc(C(F)(F)F)cc4)c3)cc(=O)oc2c1,u,n,n,n,n,n
